Experimental data reported in PubChem BioAssay (NCI).
This is part of a sample that, as a whole, favours compounds with a hit. Of some 83,000 tested, about 20% had one in any assay.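 Values shown are percent growth following 48 h exposure of cells in 96-well plates to a single concentration of compound; below 10 was considered active.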 Activity calls are given as the source filed them.

Each molecule was assayed on SK-MEL-2 melanoma (assay: NCI-60 one-dose screen, 48 h (100 = growth as untreated, 0 = no growth, -100 = all killed)). Settings: 10 µM unless noted.
Protocol: Growth inhibition of the SK-MEL-2 human tumor cell line is measured as a screen for anti-cancer activity. Cells are grown in 96 well plates and exposed to the test compound for 48 hours. Compounds are tested at a single concentration, which is 10^-5 M for most compounds. The reported endpoint is percent growth (GI% or GIPRCNT), where numbers from 0 - 100% represent growth inhibition, and numbers from -100% - 0 represent cell death. For example, a value of 40 represents 60% growth inhibition. A value of 0 means no net growth occurred over the course of the experiment. A value of -40 indicates 40% of cells at the beginning of the experiment died by the end of the experiment. A value of -100 means all cells are dead at the end of the experiment.
NCI-60 Human Tumor Cell Lines Screen was performed using the standard one-dose NCI protocol, which is described in more detail at https://dtp.cancer.gov/discovery_development/nci-60/default.htm.
Compounds with GIPRCNT values below 10 were considered active. Activity score was based on GIPRCNT using the following formula: […]
Score is 0 for GIPRCNT values of 100 or above, 50 for GIPRCNT values of 0, and 100 for GIPRCNT values of -100.

SMILES | growth
CC(C)[C@H](CN)NC[C@H](C)NS(=O)(=O)c1ccc(C(C)(C)C)cc1 | 101% (inactive)
C#CC[C@@H]1C[C@]2(C)[C@H]3CC=C4[C@H]5CC(C)(C)CC[C@]5(C(=O)NCCCCN)CC[C@@]4(C)[C@]3(C)CC[C@H]2C(C)(C)[C@H]1OC(C)=O | 98.9% (inactive)
Cn1nc(C(F)(F)F)cc1-c1cc(Cl)c(OCc2ccc(Cl)cc2)c(-c2ccc(Cl)c(C(F)(F)F)c2)c1O | -33.8% (active)
O=C1c2ccccc2C(=O)c2c1oc1ccc3ccccc3c21 | 101% (inactive)
COc1cc(C)c2c(=O)c3c(oc2c1)C(=O)c1c(O)c(OC)cc(O)c1C3=O | -25.7% (active)
O=c1[nH]c2ccccc2n2cc3cccnc3c12 | 105% (inactive)
Fc1cc(-c2nnc3sc(-c4ccc(Cl)cc4)nn23)c(Cl)cc1Cl | 95.7% (inactive)
Nc1nc(N)c2cc(CNc3ccc(Cl)c(Cl)c3)ccc2n1 | 42% (inactive)
Cc1nc2n[nH]c(N)c2nc1C | 103% (inactive)
CC(=O)O[C@H]1[C@H](CC#CC#CC[C@@H]2C[C@]3(C)[C@H]4CC=C5[C@H]6[C@@H](C)[C@H](C)CC[C@]6(C(=O)NCCCCCCCCN)CC[C@@]5(C)[C@]4(C)CC[C@H]3C(C)(C)[C@H]2OC(C)=O)C[C@]2(C)[C@H]3CC=C4[C@H]5[C@@H](C)[C@H](C)CC[C@]5(C(=O)NCCCCCCCCN)CC[C@@]4(C)[C@]3(C)CC[C@H]2C1(C)C | 125% (inactive)
COc1ccc(Nc2ncccc2C(=O)NCc2cn(Cc3cc(OC)cc(OC)c3)nn2)cc1 | 89.5% (inactive)
Nc1ccc(N(O)/C=C2\C=CC=CC2=O)cc1N | 108% (inactive)
CC(=O)[C@H]1CC[C@H]2[C@@H]3CC[C@H]4CC=CC[C@]4(C)[C@H]3CC[C@]12C | 79.9% (inactive)
O=c1c2sc3ncc(Cl)cc3c2nnn1-c1cccc(Cl)c1 | 92.9% (inactive)
COCCn1c(Nc2ccc(C(=O)NO)cc2)nc2ccccc21 | 39.6% (inactive)
CC(=O)c1nn(-c2ccccc2)/c(=N\N=C\c2coc3ccc(F)cc3c2=O)s1 | 107% (inactive)
CN1CCN(Cc2ccc(NC(=O)c3cncc(C#Cc4ncc5ccccn45)c3)cc2C(F)(F)F)CC1 | -8.17% (active)
Cc1[nH]n(C(=O)c2ccncc2)c(=O)c1N=Nc1ccc(O)c(C(=O)O)c1 | 159% (inactive)
COc1ccc(NC(=O)/C=C/c2ccc(Cl)c(Cl)c2)cn1 | 101% (inactive)
Brc1cccc(-n2ncc3c(Nc4ccc(-c5nnc(-c6ccccc6)o5)cc4)ncnc32)c1 | 115% (inactive)

SMILES | growth
CCN(CC)CCCC(C)Nc1cnc(C(=O)Nc2cc(C)cc3cccnc23)cn1 (stereo not given) | 104% (inactive)
N#Cc1nc(-c2cccc(Br)c2)cc(-c2ccc(Nc3nc(N4CCCCC4)nc(N4CCCCC4)n3)cc2)c1N | -10.7% (active)
CCOC(=O)c1c(NC(=O)c2ccccc2)sc2c(O)c(CN(CC)CC)ccc12 | 7.87% (active)
COC(=O)c1ccc(NC(N)=NCCC(C)(C)c2ccc(C(F)(F)F)cc2)nc1 | 70.3% (inactive)
CCCCCCCCCC1=NC(C)(C)CN1C(C)(C)CO | 124% (inactive)
Cc1nn(-c2ccc(Cl)cc2)c(=O)n1CCN1CCOCC1 | 61.1% (inactive)
O=C(Cn1nncc1CN1C(=O)CSC1=O)Nc1ccc(F)cc1 | 101% (inactive)
COc1cc2nccc(Oc3ccc(NC(=O)C4(C(=O)Nc5c(F)cc(F)cc5F)CC4)cc3)c2cc1Oc1ccc(N)cn1 | 81.5% (inactive)
O=C1C(Cl)=C(N/N=c2/[nH][nH]/c(=N/NC3=C(Cl)C(=O)c4ccccc4C3=O)c3ccccc23)C(=O)c2ccccc21 | 96.4% (inactive)
OC(c1cc2cc(Cl)ccc2c2cc(C(F)(F)F)ccc12)C1CCCCN1 (stereo not given) | -92% (active)
COc1cc(Cn2c(-c3ccccc3)cc3c2-c2oncc2CC3)cc(OC)c1OC | 31.4% (inactive)
CC1(C)CC[C@]2(C(=O)N3CCNCC3)CC[C@]3(C)C(=CC[C@@H]4[C@@]5(C)CCC(=O)C(C)(C)[C@@H]5CC[C@]43C)[C@@H]2C1 | 105% (inactive)
COc1ccc(/C(=C\c2ccc3c(c2)OCO3)C(=O)Nc2nc3ccc(F)cc3s2)cc1OC | 95.7% (inactive)
COc1ccc(-c2cnc3ccnn3c2-c2cc(OC)c(OC)c(OC)c2)cc1 | 36.9% (inactive)
O=C(NCCNC(=O)c1cc(S(=O)(=O)NCCc2ccccc2)c(O)c(O)c1O)c1cc(S(=O)(=O)NCCc2ccccc2)c(O)c(O)c1O | 63% (inactive)
COc1ccc(-c2[nH]nc(N)c2-c2cc(OC)c(OC)c(OC)c2)cc1 | 42.5% (inactive)
Cn1c(=O)c2[nH]c(Cc3ccc4c(c3)OCO4)nc2n(C)c1=O | 122% (inactive)
CC(C)c1ccc(Cn2ccc3c4c(N)nc(NC5CC5)nc4ccc32)cc1 | -82.6% (active)
Nc1cccc(S(=O)(=O)c2cccc(N)c2)c1 | 116% (inactive)
Oc1[nH]c2ccc(Cl)cc2c1/C=c1/ccc2c(c1)N=C(c1ccc(F)cc1)N=2 | 92.3% (inactive)
